Assay results reported in PubChem BioAssay (NCI).
About 83,000 compounds went through this panel and 20% of them were active in at least one assay; those are over-represented in the sample as a whole.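 Compound tested at a single concentration for 48 hours in 96-well plates; a percent growth value below 10 was scored as active.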 Calls of active or inactive are those of the source.

Tests used:
Test in all cases: NCI-60 one-dose screen, 48 h (100 = growth as untreated, 0 = no growth, -100 = all killed)
Conditions in all cases: 10 µM unless noted
[1] = system: NCI-H23 lung
[2] = system: NCI-H226 lung
[3] = system: NCI-H322M lung
[4] = system: HOP-62 NSCLC
[5] = system: NCI-H460 lung
[6] = system: HOP-92 NSCLC
[7] = system: NCI-H522 lung
[8] = system: A549/ATCC NSCLC
[9] = system: 786-0 renal
[10] = system: COLO 205 colon

Measured: growth

COc1ccc(-c2nc3ccccn3c2/C=C/C(=O)c2cc(OC)c(OC)c(OC)c2)cc1OC
active: [5] 0.623% | [6] -22.5% | [7] -5.63%
inactive: [1] 16.3% | [2] 23.3% | [3] 51.3% | [4] 28.5% | [8] 20.7% | [9] 24.7%

O=C(Nc1cccc(C2=NCCN2)c1)c1cccc(C(=O)Nc2cccc(C3=NCCN3)c2)c1
inactive: [1] 95.4% | [2] 90.5% | [3] 92.4% | [4] 97.1% | [5] 102% | [6] 101% | [7] 94.1% | [8] 102% | [9] 103%

Cn1cc(-c2noc(-c3cn(C)c4ncc(F)cc34)n2)c2cc(Cl)ccc21
active: [5] 2.39% | [9] 9.09%
inactive: [1] 81.3% | [2] 95.7% | [3] 50.3% | [4] 68.4% | [6] 64.3% | [7] 74.2% | [8] 33.9%

C=C(CN=[N+]=[N-])[C@@H]1CC[C@]2(C)[C@H](CC[C@@H]3[C@H]4[C@H]5OC(=O)[C@@]4(CCC5(C)C)CC[C@]32C)[C@@]1(C)CCC#N
inactive: [1] 82.2% [100 µM] | [2] 83.1% [100 µM] | [3] 96.9% [100 µM] | [4] 90.9% [100 µM] | [5] 73.5% [100 µM] | [6] 65% [100 µM] | [7] 70.2% [100 µM] | [8] 78.6% [100 µM] | [9] 87.9% [100 µM]

CC(C)C1=NOC(=O)C1=Cc1cn(-c2ccccc2)nc1-c1ccc(Cl)cc1
inactive: [1] 84.8% | [2] 92.6% | [3] 93.9% | [4] 92.4% | [5] 85.3% | [6] 86.9% | [7] 80.8% | [8] 100% | [9] 80.7%

COc1cc2c(cc1OCCCCCOc1ccc(-n3c(C)nc4ccccc4c3=O)cc1)N=C[C@@H]1CCCN1C2=O
active: [1] -20.1% | [2] 2.04% | [3] -31.2% | [4] -29% | [5] -31.2% | [6] -17.8% | [7] -33.5% | [8] 7.25% | [9] -42.5%

CCCCCn1c(C)cc(/C=C\c2ccc3cc(C)ccc3[n+]2C)c1C
inactive: [3] 30.3%
active: [1] 3.14% | [2] -58.4% | [4] -58.9% | [5] -75.1% | [6] -64% | [7] -36.7% | [8] -84.5% | [9] -76.7%

CC(=O)O.CC(=O)O.O.[Fe]
inactive: [1] 106% | [2] 101% | [3] 111% | [4] 103% | [5] 107% | [6] 99.8% | [7] 90% | [8] 99.1% | [9] 112%

CC(C)=CC/C=C(/C)[C@H]1CC[C@]2(C)[C@@H]1CC[C@@H]1[C@@]3(C)CC/C(=N/O)C(C)(C)[C@@H]3CC[C@]12C
inactive: [1] 47.5% [100 µM] | [2] 59.7% [100 µM] | [3] 77.3% [100 µM] | [4] 74.2% [100 µM] | [5] 40.5% [100 µM] | [6] 53.1% [100 µM] | [7] 21.3% [100 µM] | [8] 54.9% [100 µM] | [9] 58.7% [100 µM] | [10] 65.8% [100 µM]

CCN(CC)c1ccc(/C=C/C=C2\NC(=O)NC2=O)cc1
active: [7] -36% | [9] 9.14%
inactive: [1] 49.8% | [2] 69% | [3] 63.3% | [4] 45.3% | [5] 19.7% | [6] 31.1% | [8] 37.2%

CCCC(NC(=O)OCc1ccccc1)C(=O)O (centres undefined)
active: [1] -1.29%
inactive: [2] 89.5% | [3] 121% | [4] 111% | [5] 97.9% | [6] 82.2% | [7] 16.2% | [8] 79.5% | [9] 108% | [10] 137%

COc1cc(Cl)cc(-c2nn(C(=O)NS(=O)(=O)c3ccccc3)cc2-c2ccncc2)c1
inactive: [1] 90.4% | [2] 69.3% | [3] 96% | [4] 68.6% | [5] 107% | [6] 47.7% | [7] 82.5% | [8] 78.5% | [9] 70.9% | [10] 69.7%

Nc1cc(C(=O)O)[nH]c(=S)n1
inactive: [1] 95.2% | [2] 95.2% | [3] 98.1% | [4] 106% | [5] 105% | [6] 67.7% | [7] 96.7% | [8] 98.5% | [9] 100%

O=C1NC(=O)C(Cc2ccc(OCc3ccc(-c4cc(F)c(F)c(F)c4)cc3)cc2)S1 (centres undefined)
inactive: [1] 80.9% | [2] 82.5% | [3] 92.4% | [4] 91.7% | [5] 92% | [6] 98.2% | [7] 49.5% | [8] 73.2% | [9] 95.5%

COc1cccc(-c2[nH]c(=S)ncc2C(=O)c2ccccc2)c1
inactive: [1] 97% | [2] 102% | [3] 99.9% | [4] 78.8% | [5] 91.9% | [6] 102% | [7] 70.9% | [8] 88.4% | [9] 100%

CCN(CC)c1ccc2cc(C(Nc3ccc(Cl)cc3)c3nnnn3C(C)(C)C)c(=O)oc2c1 (centres undefined)
inactive: [1] 95.6% | [2] 82.9% | [3] 93.8% | [4] 99.5% | [5] 84.1% | [6] 76.9% | [7] 79.5% | [8] 77.9% | [9] 94%

CC(C)CCSc1nc(N)nc2nc[nH]c12
inactive: [1] 104% | [2] 96.7% | [3] 143% | [4] 102% | [5] 96.8% | [6] 76.4% | [7] 79.9% | [8] 104% | [9] 95.9%

COc1ccc(CC(C#N)c2ccc(Cl)cc2)cc1 (centres undefined)
inactive: [1] 77.2% | [2] 87.5% | [3] 93.9% | [4] 74.3% | [5] 83.7% | [6] 83.8% | [7] 78.1% | [8] 79.1% | [9] 87%

CCCCC(CCCCCC(CCCC)C1NC(C)Cc2cc(OC)c(OC)cc21)C1NC(C)Cc2cc(OC)c(OC)cc21 (centres undefined)
active: [1] -81.4% | [2] -77.8% | [3] -39.4% | [4] -97.2% | [5] -73.8% | [6] -57.8% | [7] -87.7% | [8] -80.9% | [9] -98.4%

NC(=O)CC1C=CCC1 (centres undefined)
inactive: [1] 94.5% | [2] 99.4% | [3] 108% | [4] 103% | [5] 101% | [6] 106% | [7] 97.9% | [8] 80.1% | [9] 96.5%

COc1ccc(/C=C(/C(=O)c2ccc(Cl)cc2)C(=O)C(F)(F)F)cc1
inactive: [1] 91.4% | [2] 99.9% | [3] 77.7% | [4] 91.9% | [5] 109% | [6] 101% | [7] 74.8% | [8] 92% | [9] 99.1%

CCn1cc(-c2[nH]c(=S)ncc2-c2ccc(Cl)cc2)c(-c2ccc(Br)cc2)n1
inactive: [1] 85.8% | [2] 94% | [3] 96.5% | [4] 61.6% | [5] 58.5% | [6] 104% | [7] 58.5% | [8] 72.2% | [9] 101% | [10] 94%

[2H]C1([2H])CCN(C(=O)C2CC2)c2cc(NS(=O)(=O)c3ccc(-c4cccc(C(N)=O)c4)cc3)ccc21
inactive: [1] 44% | [2] 61.1% | [3] 64.6% | [4] 29.1% | [5] 17.3% | [6] 33.3% | [7] 14% | [8] 45.2% | [9] 81.8% | [10] 37.7%

CCCCOC(=O)c1cccc([N+](=O)[O-])c1
inactive: [1] 101% | [2] 104% | [3] 106% | [4] 109% | [5] 107% | [6] 99.8% | [7] 92.7% | [8] 107% | [9] 112% | [10] 115%

C=CCCCCCCCCC(=O)OC(C)C
inactive: [1] 98.4% | [2] 102% | [3] 94% | [4] 97.5% | [5] 100% | [6] 82.3% | [7] 91.7% | [8] 99.2% | [9] 104%

COc1cc(NCc2ccccc2O)c2ncccc2c1
inactive: [1] 97.7% | [2] 104% | [3] 90.7% | [4] 83.5% | [5] 97.3% | [6] 81.1% | [7] 88.3% | [8] 110% | [9] 69.5%

COC(=O)c1cc2c(=O)[nH]cc3c2c(n1)CCC3
inactive: [1] 106% | [2] 112% | [3] 108% | [4] 97.4% | [5] 101% | [6] 76.8% | [7] 102% | [8] 101% | [9] 101% | [10] 106%

Cc1cc(C)c(O)c(CNCCCNCc2cc(C)cc(C)c2O)c1
inactive: [1] 81.7% | [2] 91.4% | [3] 45.7% | [4] 74.9% | [5] 40.7% | [6] 40.5% | [7] 42.4% | [8] 78.8% | [9] 80%
